Myeloid diff MLP: promotes myeloid progenitor differentiation | ER-HoxA9 myeloid progenitors, lysozyme-GFP differentiation, flow cytometry | calls only at 10 µM | 360,000 tested, 1% active;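 active = normalized GFP-positive differentiation at or above the plate's own cutoff, the solvent-only control mean plus 3 SD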;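 also: cells exposed to compound for four days before flow analysis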
M1 ag: activates human CHRM1 receptor | CHO-K1 hM1, Fluo-8 calcium fluorescence, agonist mode; 0% DMSO, 100% acetylcholine EC100 | P11229 | AID 588814 | 360,000 tested, 0.33% active | activation, % at 3 µM;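 active = activation above the run's mean compound activation plus 3 SD, cut at about 16% in these data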;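 also: peak over basal fluorescence ratio within a 140 s kinetic read after compound addition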
CHRM1 PAM: human CHRM1 positive allosteric modulation. CHO-K1 hM1, Fluo-8 calcium fluorescence, ACh EC20; 0% = ACh EC20, 100% = maximal ACh. activation, % at 3 µM. AID 588819. 360,000 tested, 0.088% active; in the data active = activation above about 19%, passing the limit was not always enough
CHRM1 antagonist: human CHRM1 antagonism | P11229 | CHO-K1 hM1, Fluo-8 calcium fluorescence, ACh EC80 antagonist | inhibition, % at 3 µM | 360,000 tested, 1.3% active;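 active = percent inhibition above its own plate's cutoff, namely the mean of that plate's compound wells plus 3 SD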;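 also: peak over basal fluorescence ratio during 140 s after agonist addition; 0% = ACh EC80 plus DMSO and 100% = DMSO alone without agonist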
ATG4B inhibitor: ATG4B (human) cysteine protease inhibition | Q9Y4P1 | ATG4B cleavage of LC3-PLA2, NBD-HPC fluorescence, 1 h | inhibition, % at 8.33 µM | 340,000 tested, 0.51% active | AID 504462; in the data active = inhibition above about 40%
Target sequence (Q9Y4P1 whole entry, looked up): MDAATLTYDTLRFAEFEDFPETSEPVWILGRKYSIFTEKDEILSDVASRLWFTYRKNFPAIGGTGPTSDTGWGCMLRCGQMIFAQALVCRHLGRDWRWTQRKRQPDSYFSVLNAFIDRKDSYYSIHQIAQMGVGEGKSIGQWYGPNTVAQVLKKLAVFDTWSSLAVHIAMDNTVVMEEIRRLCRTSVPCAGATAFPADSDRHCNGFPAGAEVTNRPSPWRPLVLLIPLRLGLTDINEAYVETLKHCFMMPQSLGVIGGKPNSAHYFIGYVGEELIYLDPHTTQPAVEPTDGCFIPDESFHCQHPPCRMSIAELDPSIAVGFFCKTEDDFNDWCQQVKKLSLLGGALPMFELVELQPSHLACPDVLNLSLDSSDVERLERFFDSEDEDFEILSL
SKN-1 inh: blocks SKN-1 activity in C. elegans; C. elegans VP596 Pgst-4::GFP/RFP ratio, acrylamide-induced, 24 h; inhibition, % at 21.8 µM; 360,000 tested, 0.49% active; AID 624304;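 active = interference check ratio from 0.5 to 1.5 plus GFP to RFP signal ratio inhibition reaching or exceeding a fixed threshold, cut at about 30% in these data, passing the limit was not always enough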
Myeloid diff CP1: myeloid differentiation induction; shares compounds with Myeloid diff MLP; ER-HoxA9 myeloid progenitors, GFP/Mac1 double-positive flow; calls only; 2,300 tested, 2% active;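 active = share of green or green-and-red cells above 9 and 9% in run 1 or 4 and 3% in run 2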
GFP autofluor: flagged as fluorescent in myeloid differentiation counter-screen; shares compounds with Myeloid diff MLP; ER-HoxA9 myeloid progenitors, no estrogen, GFP autofluorescence flow cytometry; vehicle wells 0%, positive control 100%; fluorescence response, % (no concentration beside the values); 2,300 tested, 7.4% active; AID 651707;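 active = over 5% cells positive for green fluorescent reporter, or over 2% positive for both it and APC stain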;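 also: range taken on the double positive population between DMSO and positive control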
An asterisk follows results filed as active; i = inactive; x = no result shown; + = active, no number. This is a sample that favours compounds with a hit; in the whole collection about 3.5% have one here.

SMILES | Myeloid diff MLP | M1 ag | CHRM1 PAM | CHRM1 antagonist | ATG4B inhibitor | SKN-1 inh | Myeloid diff CP1 | GFP autofluor
CCN(CC)CCOC(=O)c1ccc(N/C=C(/C#N)c2nc(-c3ccc(OC)c(OC)c3)cs2)cc1 | i | -1 | 2 | 10 | -23 | -3 | i | 0
CCCCCCC1CCC(C(=O)Nn2c(C)nc3ccccc3c2=O)CC1 (centres undefined) | i | -4 | 6 | 0 | -12 | 3 | i | 0
CCC(C)(C)C1CCC2(CC1)NC(=O)N(CC(=O)NCCc1c[nH]c3ccccc13)C2=O (centres undefined) | i | -2 | 6 | -14 | -4 | 12 | x | x
CCCCN1CCNC[C@@H]1c1ccccc1 | i | -4 | 4 | -3 | -4 | 14 | x | x
CCOc1ccc(N(Cc2cc3cc(OC)ccc3[nH]c2=O)C(=O)C2CCCO2)cc1 (centres undefined) | + | -3 | -4 | -5 | -8 | -22 | i | 0
CCN(C(=O)CN1CCc2ccccc21)c1c(N)n(Cc2ccccc2)c(=O)[nH]c1=O | i | -1 | 5 | -3 | -1 | 16 | i | 0
CCCCN1C[C@H](Cc2ccccc2)[C@@H](CC(=O)Nc2ccccc2)C1=O | i | 7 | 8 | 6 | 19 | -12 | i | 0
CSc1ccc(CN2CCCN(C)CC2)cc1 | i | -9 | 1 | -10 | 10 | 6 | x | x
CCCCCn1c(=S)[nH]c2cc(C(=O)N3CCN(C(=O)OCC)CC3)ccc2c1=O | i | -10 | -3 | -1 | -3 | 9 | x | x
O=C(C1CC1)N1CCc2cc(S(=O)(=O)NCC3COc4ccccc4O3)ccc21 (centres undefined) | + | 2 | -6 | 1 | -10 | -2 | i | 0
N#C/C(=C\N1CCN(Cc2ccc3c(c2)OCO3)CC1)c1nc2ccccc2s1 | i | 2 | -10 | 18 | -3 | 5 | + | 0
O=C(O)c1cccnc1Nc1ccc(Cl)cc1 | + | -2 | 9 | 4 | 5 | 7 | + | 0
Cc1ccccc1S(=O)(=O)c1cc2ccccc2nc1N | i | -4 | -3 | 3 | -4 | 6 | i | 0
CCC(NC(=O)CCc1c(C)c2cc3c4c(oc3cc2oc1=O)CCCC4)C(=O)O (centres undefined) | i | -6 | 4 | 0 | -11 | 10 | x | x
O=C(NCc1ccccc1Cl)C1CCCN(S(=O)(=O)c2cccc3nsnc23)C1 (centres undefined) | i | -9 | 5 | -3 | -13 | -7 | i | 0
CCOc1ccc(N2CC(C(=O)Nc3cccc(C(=O)NC4CC4)c3)CC2=O)cc1 (centres undefined) | i | -4 | 9 | -17 | -16 | 0 | x | x
COc1ccc(CNC(=O)CN(C(=O)c2csnn2)c2cccc3ccccc23)cc1 | i | 1 | -2 | -1 | 5 | -5 | x | x
CCC(=O)Nc1ccc(/C(C)=N\NS(=O)(=O)c2ccc(C)cc2)cc1 | + | -1 | -2 | -2 | -7 | -4 | i | 0
Cc1ccc(/C=N/NC(=O)CNC(=O)COc2ccc(Cl)cc2)o1 | + | -3 | 8 | -7 | -9 | 2 | i | 0
COc1ccc(C2=NN(CCC(=O)NC3CCCCC3C)C(=O)CC2)cc1 (centres undefined) | i | -4 | 7 | -18 | x | 2 | x | x
Cc1ccc(-c2noc(CN(C(=O)CCCN3C(=O)c4ccccc4C3=O)C(C)C)n2)cc1 | i | 1 | -1 | -15 | 6 | -11 | x | x
O=C(CSc1ccc2ccccc2c1)Nn1cnnc1 | i | -2 | 1 | -24 | -12 | 15 | x | x
Cc1cc(C)n(-c2cc(N3CCN(S(=O)(=O)c4ccc(Br)cc4)CC3)ccc2[N+](=O)[O-])n1 | i | -6 | -2 | 1 | -3 | 2 | i | 0
CCOc1ccc(C(=O)Nc2cccc(C(=O)O)c2)cc1Cl | i | -5 | 10 | -5 | 17 | -11 | x | x
O=Cc1c(-c2ccccc2)cc2oc3ccccc3cc1-2 | i | -1 | 1 | -4 | 7 | 20 | i | 66*
SMILES | Myeloid diff MLP | M1 ag | CHRM1 PAM | CHRM1 antagonist | ATG4B inhibitor | SKN-1 inh | Myeloid diff CP1 | GFP autofluor
O=C(CSc1nnc(NC(=O)c2ccco2)s1)Nc1ccc2c(c1)OCCO2 | i | -3 | 8 | -7 | -3 | 3 | x | x
CCn1ncc(C2=NOC(C(=O)Nc3cc(OC)c(Cl)cc3OC)C2)c1C (centres undefined) | i | -2 | 1 | -12 | 11 | -4 | i | 0
N#C/C(C(N)=O)=C1/SC(Cc2ccc(F)cc2)C(=O)N1c1ccccc1 (centres undefined) | i | 0 | 3 | -4 | -1 | 3 | i | 4
CCOC(=O)Cn1nnc(-c2cccc(OC)c2)n1 | i | -2 | 3 | -8 | -7 | -2 | i | 0
CC(C)OC(=O)NC(C)(C)COC(=O)Nc1cccc(Cl)c1 | i | -2 | -1 | 8 | 3 | 6 | i | 0
CCCCn1c(=O)[nH]c2c(oc3ccccc32)c1=O | + | -5 | 6 | -9 | 2 | 3 | i | 0
O=C(O)CCNS(=O)(=O)c1ccc(Oc2ccccc2)cc1 | i | -5 | 8 | -16 | 10 | 11 | i | 0
COc1ccc(-n2c(C)nnc2SCC(=O)N2C(C)CCCC2C)cc1 (centres undefined) | + | -3 | -2 | 6 | 3 | 3 | i | 0
CCc1ccc(OCC(=O)Nc2ccncc2)c(Br)c1 | i | 0 | -5 | 13 | 1 | 29 | x | x
Cc1cc(C(=O)N2CCCC(C)(C(=O)NS(=O)(=O)C3CC3)C2)n(C(C)(C)C)n1 (centres undefined) | i | -2 | 4 | -9 | x | 2 | x | x
NC(=S)N=Nc1c(O)n(Cc2ccccc2)c2ccccc12 | i | -5 | 8 | -5 | 2 | 5 | x | x
CCN(C(=O)CSc1nnc(C)n1Cc1ccccc1)C1CCS(=O)(=O)C1 (centres undefined) | x | -11 | 2 | -7 | -8 | 4 | x | x
Cc1ccc(C(=O)CNc2ccc(Br)cc2)cc1 | i | -4 | 6 | -4 | 6 | -22 | x | x
CCOC(=O)C1(C)CCCN1C(=O)c1cncc(Br)c1 (centres undefined) | i | -4 | -1 | -7 | x | 3 | x | x
